PubChem BioAssay (NCATS)
Records with an inconclusive call do not appear. The source made the active and inactive calls. Calls follow the shape of the dose curve; as a rule, active = well fitted curve in the direction sought with a large enough effect; inconclusive = small, poorly fitted or top-dose-only effect, or another doubt; inactive = no such curve, though single readings can be large; an effect the other way counts as inactive or inconclusive.

Experiments:
[1] = Quantitative High-Throughput drug screen in 47 multiple myeloma cell lines against the NCATS MIPE library collection: PCM6_Riken cell viability assay (AID 1919870); also: nearly all actives have a fitted effect of over 30% in size; also: potency is read from the fitted curve at half-maximal effect
Summary of the method: (§1)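 Plated at 500 cells per well, myeloma lines received MIPE 4.0 compounds by pin tool. Following 48 h culture at 37 °C, CellTiter-Glo luminescence gave viability relative to DMSO and media-only controls.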

[2] = Quantitative High-Throughput drug screen in 47 multiple myeloma cell lines against the NCATS MIPE library collection: RPMI8226_ATCC cell viability assay (AID 1919871); also: nearly all actives have a fitted effect of over 30% in size; also: potency is read from the fitted curve at half-maximal effect
Summary of the method: as §1

[3] = Quantitative High-Throughput drug screen in 47 multiple myeloma cell lines against the NCATS MIPE library collection: KMS11_JCRBsus cell viability assay (AID 1919873); also: nearly all actives have a fitted effect of over 50% in size; also: potency is read from the fitted curve at half-maximal effect
Summary of the method: as §1

[4] = Quantitative High-Throughput drug screen in 47 multiple myeloma cell lines against the NCATS MIPE library collection: KMS28BM_JCRB cell viability assay (AID 1919874); also: nearly all actives have a fitted effect of over 35% in size; also: potency is read from the fitted curve at half-maximal effect
Summary of the method: as §1

[5] = Quantitative High-Throughput drug screen in 47 multiple myeloma cell lines against the NCATS MIPE library collection: OPM2_DSMZ cell viability assay (AID 1919872); also: nearly all actives have a fitted effect of over 30% in size; also: potency is read from the fitted curve at half-maximal effect
Summary of the method: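 CellTiter-Glo luminescence (ATP) after 48 h compound exposure, 37C/5% CO2; 500 cells/well; MIPE 4.0 approved/investigational drugs pinned in; DMSO = 100%, media only = 0% viability.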

[6] = target: Cytochrome P450 2D6 (Homo sapiens) (UniProt P10635); assay: qHTS for inhibitors of CYP2D6 against the NCATS DSHEA and TCM libraries (AID 1919972)
Summary of the method: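 Steps: enzyme plus luciferin substrate dispensed; test substances pinned; 15 min RT; 1x NADPH regenerating solution added, 30–45 min RT protected from light; detection reagent, 30 min RT; luminescence measured. Minus-enzyme wells as background.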

[7] = target: Cytochrome P450 2C19 (Homo sapiens) (UniProt P33261); assay: qHTS for inhibitors of CYP2C19 against the NCATS DSHEA and TCM libraries (AID 1919974);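 also: luminescence from luciferin released by CYP2C19 oxidation of a pro-luciferin substrate; potency is read from the fitted curve at half-maximal effect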
Summary of the method: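 Light output from converted D-luciferin reports remaining CYP activity. Compounds preincubate with enzyme and substrate for 15 min; NADPH regeneration (1x final) runs the reaction for 30-45 min.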

[8] = KB-3-1 P-gp reporter qHTS against the NCATS DSHEA and TCM libraries (AID 1919975)
Summary of the method: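 CellTiter-Glo luminescence viability readout; KB-3-1 parental cells, 500/well, attached ~4 h, then compound for ~72 h, 37C, 5% CO2. Bortezomib intraplate control.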

Measured: Potency

Chain of Cytochrome P450 2D6 (Homo sapiens) (P10635 whole entry, looked up): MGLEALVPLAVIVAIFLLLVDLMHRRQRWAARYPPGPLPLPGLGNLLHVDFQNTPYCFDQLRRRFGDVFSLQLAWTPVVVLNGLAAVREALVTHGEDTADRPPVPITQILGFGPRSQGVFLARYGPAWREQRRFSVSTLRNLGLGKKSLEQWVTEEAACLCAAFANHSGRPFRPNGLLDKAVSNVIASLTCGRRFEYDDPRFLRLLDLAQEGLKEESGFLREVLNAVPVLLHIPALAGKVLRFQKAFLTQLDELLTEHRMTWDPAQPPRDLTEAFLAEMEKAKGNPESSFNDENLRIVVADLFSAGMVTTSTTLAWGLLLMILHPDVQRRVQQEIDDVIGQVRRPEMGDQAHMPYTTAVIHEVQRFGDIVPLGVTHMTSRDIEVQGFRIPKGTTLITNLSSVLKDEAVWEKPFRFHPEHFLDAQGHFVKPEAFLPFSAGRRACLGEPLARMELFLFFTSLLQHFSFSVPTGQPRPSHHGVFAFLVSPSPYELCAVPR
Chain of Cytochrome P450 2C19 (Homo sapiens) (P33261 whole entry, looked up): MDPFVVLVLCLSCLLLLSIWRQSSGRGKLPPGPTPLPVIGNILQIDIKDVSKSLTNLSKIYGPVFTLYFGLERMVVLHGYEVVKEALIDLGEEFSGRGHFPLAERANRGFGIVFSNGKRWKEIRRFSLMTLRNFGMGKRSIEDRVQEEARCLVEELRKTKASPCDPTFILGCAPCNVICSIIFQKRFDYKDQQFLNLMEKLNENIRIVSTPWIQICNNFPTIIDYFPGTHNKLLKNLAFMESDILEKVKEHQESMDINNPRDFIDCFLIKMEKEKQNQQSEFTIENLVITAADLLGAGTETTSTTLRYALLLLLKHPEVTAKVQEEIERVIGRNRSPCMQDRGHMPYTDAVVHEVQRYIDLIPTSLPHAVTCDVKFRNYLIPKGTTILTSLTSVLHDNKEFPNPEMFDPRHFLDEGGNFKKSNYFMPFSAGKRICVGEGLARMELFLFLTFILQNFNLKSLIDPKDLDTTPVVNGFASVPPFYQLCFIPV

COc1ncnc(NS(=O)(=O)c2ccc(N)cc2)c1OC
inactive: [1] | [2] | [3] | [4]

N=C(N)c1ccc(OCCCCCOc2ccc(C(=N)N)cc2)cc1
active: [1] 5.9 µM | [2] 5.9 µM | [4] 5.9 µM

CN(C)CCc1c[nH]c2ccc(C[C@H]3COC(=O)N3)cc12
inactive: [1] | [2] | [5] | [3] | [4]

NNC(=O)c1ccncc1
inactive: [1] | [2] | [5] | [3] | [4] | [6] | [8]
active: [7] 12.6 µM

CNC1CCCN(c2c(F)cc3c(=O)c(C(=O)O)cn(C4CC4)c3c2OC)C1 (configuration not stated)
inactive: [1] | [2]
active: [3] 9.35 µM

Nc1nc(=S)c2[nH]cnc2[nH]1
active: [1] 7.43 µM | [2] 4.69 µM | [5] 3.72 µM | [3] 4.18 µM | [4] 5.26 µM

CNC(=O)c1cc(Oc2ccc(NC(=O)Nc3ccc(Cl)c(C(F)(F)F)c3)cc2)ccn1
active: [1] 7.43 µM | [2] 20.9 µM | [3] 20.9 µM | [4] 20.9 µM

CCc1c2c(nc3ccc(OC(=O)N4CCC(N5CCCCC5)CC4)cc13)-c1cc3c(c(=O)n1C2)COC(=O)[C@]3(O)CC
active: [1] 13.2 µM | [2] 0.372 µM | [4] 0.469 µM

OC(Cn1cncn1)(Cn1cncn1)c1ccc(F)cc1F
active: [2] 5.26 µM
inactive: [1] | [3] | [4]

COc1ccc2c(c1)c(CC(=O)OCC(=O)O)c(C)n2C(=O)c1ccc(Cl)cc1
inactive: [1] | [2] | [5] | [3] | [4]

C[C@]12C=CC(=O)C=C1CC[C@@H]1[C@@H]2C(=O)C[C@@]2(C)[C@H]1CC[C@]2(O)C(=O)CO
inactive: [1] | [2] | [3] | [4]

O=C(O)CSCC(=O)NC1CCSC1=O (configuration not stated)
inactive: [1] | [2] | [3] | [4]

COc1cc([C@@H]2c3cc4c(cc3[C@H](O)[C@H]3COC(=O)[C@H]23)OCO4)cc(OC)c1OC
inactive: [1] | [5] | [3]

CCn1cc(C(=O)O)c(=O)c2cc(F)c(N3CCN(C)CC3)cc21
inactive: [1] | [5] | [3]

O=P(O)(O)C(O)(Cc1cccnc1)P(=O)(O)O
inactive: [1] | [5] | [3] | [4]

COc1cnc(NS(=O)(=O)c2ccc(N)cc2)nc1
inactive: [2] | [5]

CC(C)NCC(O)c1ccc(NS(C)(=O)=O)cc1 (configuration not stated)
inactive: [1] | [5] | [3] | [4]

CC1=CC(=O)c2ccccc2C1=O
active: [1] 18.7 µM | [5] 20.9 µM | [3] 18.7 µM

Nc1ccc(S(=O)(=O)Nc2ccccn2)cc1
inactive: [1] | [5] | [3] | [4]

CNS(=O)(=O)CCc1ccc2[nH]cc(C3CCN(C)CC3)c2c1
inactive: [1] | [5] | [3] | [4]

CNNCc1ccc(C(=O)NC(C)C)cc1
inactive: [1] | [4]
active: [5] 8.33 µM

O=c1oc2c(O)c(O)cc3c(=O)oc4c(O)c(O)cc1c4c23
inactive: [1] | [5] | [3]

CC(C)OC(=O)OCOP(=O)(CO[C@H](C)Cn1cnc2c(N)ncnc21)OCOC(=O)OC(C)C
inactive: [5] | [3]
active: [1] 16.6 µM | [4] 14.8 µM

COC(=O)Nc1nc2ccc(C(=O)c3ccccc3)cc2[nH]1
active: [1] 5.9 µM | [5] 1.48 µM | [3] 0.332 µM

C[C@@H]1C[C@H]2[C@@H]3CCC4=CC(=O)C=C[C@]4(C)[C@@]3(Cl)[C@@H](O)C[C@]2(C)[C@@]1(OC(=O)c1ccco1)C(=O)CCl
active: [1] 2.96 µM | [5] 23.5 µM | [4] 29.6 µM

CC(C)OC(=O)C(C(=O)OC(C)C)=C1SC=CS1
inactive: [1] | [5] | [3] | [4]

O=C(O)c1ccc(-n2nc(-c3ccccc3O)nc2-c2ccccc2O)cc1
inactive: [5]
active: [1] 23.5 µM

Clc1ccccc1CN1CCc2sccc2C1
inactive: [2]

CO[C@@]12[C@H](COC(N)=O)C3=C(C(=O)C(C)=C(N)C3=O)N1C[C@@H]1N[C@@H]12
active: [1] 20.9 µM | [5] 26.4 µM | [3] 2.96 µM | [4] 6.62 µM

CC(C(=O)O)c1ccc2c(c1)CC(=O)c1ccccc1S2 (configuration not stated)
inactive: [2] | [5]

CN(CCOc1ccc(CC2SC(=O)NC2=O)cc1)c1ccccn1 (configuration not stated)
inactive: [1] | [5] | [3] | [4]
